# Experimental data published in publication PMC7826789 (International Journal of Molecular Sciences, 2021).
# Tested on: INSR
# Settings: Compound Concentration (nM):1000
# 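Note: KINOMEscan scanMAX binding as percent activity remaining versus control; lower means stronger binding.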
row,SMILES,Percent Control [%]
1,COc1ccc2c(-c3ccnc(Nc4cccc(OC(F)(F)F)c4)n3)cnn2n1 [GW810372X],90
2,CCS(=O)(=O)c1ccc(OC)c(Nc2ncc(-c3cccc(OC)c3)o2)c1 [GW580509X],95
3,CC1=C(C(=O)Nc2ccc3[nH]ncc3c2)C(c2ccc3ccccc3c2)CC(=O)N1 (centres unmarked) [GSK270822A],100
4,COc1cccc(-c2c[nH]c3c(N/N=C/c4ccncc4)ncnc23)c1 [GW814408X],93
5,Cl.O=C(Nc1ccc(Oc2ccc3[nH]c(NC(=O)c4ccco4)nc3c2)cc1)Nc1cc(C(F)(F)F)ccc1F [GW683134A],88
6,COC(=O)Nc1nc2ccc(Oc3ccc(NC(=O)Nc4cc(C(F)(F)F)ccc4F)cc3)cc2s1.Cl [GW693917A],68
7,COc1cc(N2CCN(C(C)C)CC2)ccc1Nc1nc(Nc2ccc(F)cc2C(=O)NC[C@@H](O)CO)c2cc[nH]c2n1 [GSK1392956A],1.1
8,COc1cc2ncn(-c3cc(O[C@H](C)c4ccccc4Cl)c(C(N)=O)s3)c2cc1OC [GSK237701A],100
9,Cl.c1ccc(Cc2nc3ccc(Nc4ncnc5ccccc45)cc3[nH]2)cc1 [GR269666A],100
10,COc1cc(C)c(N(C)C(=O)CN(C)C)cc1Nc1nc(Nc2cccc(F)c2C(N)=O)c2cc[nH]c2n1 [GSK2219385],4.3
11,NS(=O)(=O)c1ccc(N/N=C2\C(=O)Nc3ccc(C(=O)NCCc4c[nH]cn4)cc32)cc1 [GW300660X],96
